This is a sample that favours compounds with a hit; in the whole collection about 4.6% have one here.
Tau ThT inhib – inhibitors of human tau fibril formation, thioflavin T binding; P10636; recombinant tau K18 P301L, heparin-induced fibrillization, ThT fluorescence; Potency, µM (doses to about 57.4 µM), for the others: top-dose activity, negative = inhibition, usual class: inhibitors; hit rate 2.1% among 270,000; further: potency means the concentration at half of the fitted maximal effect; nearly all actives have a fitted effect of over 55% in size
Target sequence (P10636 561-689 P618L limits assumed): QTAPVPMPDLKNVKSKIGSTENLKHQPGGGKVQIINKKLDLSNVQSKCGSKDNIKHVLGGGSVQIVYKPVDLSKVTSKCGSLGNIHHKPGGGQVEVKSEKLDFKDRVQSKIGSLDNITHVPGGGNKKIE
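Tau K18 P301L fragment (15 uM unlabeled plus 0.24 uM Alexa 594-labeled) in 100 mM sodium acetate pH 7 with compound, fibrillization induced by 20 uM heparin for 6 hr at 37 C. Thioflavin T (30 uM) added, fluorescence read after 1 hr (ex 450, em 510 nm).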
TRb SRC2 PPI – inhibitors of human thyroid hormone receptor beta-SRC2 interaction; P10828; hit rate 0.065% among 280,000; Potency, µM (series often up to 106 µM), for the others: top-dose activity change, negative = inhibition, actives largely listed as inhibitors; TRbeta-SRC2 peptide binding, fluorescence polarization; receptor liganded with 1 µM T3;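 further: potency means the concentration at half of the fitted maximal effect; plate controls were bound peptide for no effect and peptide without receptor for full effect; nearly all actives have a fitted effect of over 50% in size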
Target sequence (P10828 whole entry, looked up): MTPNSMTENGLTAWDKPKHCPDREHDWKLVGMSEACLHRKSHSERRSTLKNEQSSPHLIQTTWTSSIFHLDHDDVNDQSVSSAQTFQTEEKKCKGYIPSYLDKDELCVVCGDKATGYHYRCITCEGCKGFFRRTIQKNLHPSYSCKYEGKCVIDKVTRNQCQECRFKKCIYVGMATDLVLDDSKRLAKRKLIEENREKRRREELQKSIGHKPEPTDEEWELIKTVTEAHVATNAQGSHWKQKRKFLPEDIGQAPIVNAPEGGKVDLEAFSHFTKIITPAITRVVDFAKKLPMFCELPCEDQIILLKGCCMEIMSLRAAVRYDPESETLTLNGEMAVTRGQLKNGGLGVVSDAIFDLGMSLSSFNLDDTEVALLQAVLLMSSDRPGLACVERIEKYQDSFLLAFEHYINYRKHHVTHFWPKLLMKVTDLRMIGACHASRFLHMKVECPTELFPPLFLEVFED
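Fluorescence polarization of 20 nM Texas Red SRC2 peptide with 0.6 uM human TRb ligand-binding domain, in Tris buffer with 1uM T3 and 5% DMSO. Incubated 5 hr ambient; normalized to unbound and bound controls.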
Tau fluor cs – counter-screen for tau fibril formation inhibitors. tau K18 P301L Alexa594 fluorescence, heparin fibrillization. AID 1463. hit rate 0.93% among 280,000. Potency, µM (series often up to 57.7 µM), for inactives: at the highest dose activity change, negative = decrease; further: potency means the concentration at half of the fitted maximal effect; nearly all actives have a fitted effect of over 55% in size
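Human tau K18 P301L (15 uM unlabeled, 0.24 uM Alexa 594-labeled) in 100 mM sodium acetate pH 7 with 20 uM heparin, 6 hr at 37 C. ThT 30 uM added, 1 hr ambient; Alexa 594 FP and total fluorescence read at 555/632 nm.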
PNC assembly inh – blocks assembly of the perinucleolar compartment. activity change (PNC), negative = inhibition, % at 10 µM. hit rate 3.1% among 140,000. PC3M PTB-GFP, PNC prevalence imaging, 16 h; hits give low values;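 active means readout at or below -70, meaning at least 70% loss of cells showing the perinucleolar compartment, a nuclear body marking cancer cells; inconclusive means readout between -30 and a set limit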;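 further: plate controls were DMSO wells for no effect and camptothecin positive control wells for full effect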
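Compounds are pinned in duplicate onto adhered PC3M cells stably expressing GFP-tagged PTB and incubated 16 h at 37 C. Cells are then fixed, nuclei stained with Hoechst, and PNC-positive cells counted.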
Tau FP inhib – inhibitors of human tau fibril formation; hit rate 0.39% among 280,000; K18 P301L tau heparin fibrillization, Alexa594 FP, 6 h; P10636; Potency, µM (series often up to 57.7 µM), without a hit: at the top dose activity, negative = inhibition, hits mostly inhibitors; further: potency means the concentration at half of the fitted maximal effect; nearly all actives have a fitted effect of over 55% in size
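Compound effects on tau fibrillization are measured by Alexa 594 fluorescence polarization (ex 555, em 632 nm). K18 P301L tau is used at 15 uM with 0.24 uM labeled tracer, and 20 uM heparin induces aggregation over 6 hr at 37 C.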
TexasRed fluor – alters Texas Red total fluorescence, flagging assay interference. AID 1479. hit rate 0.29% among 280,000. Potency, µM (doses to about 106 µM), for the others: at the highest dose fluorescence change, negative = quenching. TRb/SRC2 Texas Red total fluorescence interference; active means well fitted curve in either direction with a large enough effect; inconclusive means small, poorly fitted or top-dose-only effect; further: potency means the concentration at half of the fitted maximal effect
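Human TRβ ligand-binding domain (0.6 uM) and Texas Red SRC2 peptide (20 nM) in Tris buffer with 1 uM T3 and 5% DMSO were incubated with pinned compound for 5 hr at ambient temperature. Total fluorescence was computed as S + 2P (555/632 nm).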
Numbers without * were called inactive; ? = inconclusive; nt = no result given; ! = not confirmed by another sample; [ ] = remark or other dose. Unless noted, the call rests on the fitted dose curve; in most records, active means well fitted curve in the direction sought with a large enough effect; inconclusive means small, poorly fitted or top-dose-only effect, or another doubt; inactive means no such curve, though single readings can be large; an effect the other way counts as inactive or inconclusive. Unless noted, on the % scale 0 is the no-effect control and ±100 the full control effect.

SMILES | Tau ThT inhib | TRb SRC2 PPI | Tau fluor cs | PNC assembly inh | Tau FP inhib | TexasRed fluor
CCCc1cc(=O)[nH]c(Nc2ccc(C(=O)O)cc2)n1 | -9% | 4% | -12% | nt | -2% | -31%
COc1ccc(/C=C2/SC(c3ccc(C)cc3)=NC2=O)cc1OC | 14µM* | -5% | ? | -8 | ? | -3%
Cc1cccc(CNC(=O)c2ccc(NC(=O)N3CCSc4ncccc43)cc2)c1 | 7% | -2% | -5% | nt | 0% | -2%
CCOc1ccc(NC(=O)CCc2nnc3n(C)c(=O)c4sccc4n23)cc1 | ? | 30%[53 µM] | -16% | nt | 4% | 0.035µM*[quencher]
CCOC(=O)C1=C(C)NC2=C(C(=O)c3ccccc32)C1c1ccc([N+](=O)[O-])o1 (stereo not drawn) | ? | 0% | ? | nt | 6% | -3%
CCN(CC)c1ccc(/C=C2/C(=O)c3ccc(C(=O)O)cc3C2=O)cc1 | 3.2µM* | 29% | -11% | -13 | ? | ?
O=C(O)C12C[C@H]3C[C@@H](C1)CC(n1ncc(N4CCN(c5ccccc5)CC4)c(Cl)c1=O)(C3)C2 | 0% | 11% | -2% | 5 | 7% | -1%
Cc1ccc(Nc2c(-c3c[nH]c4ccccc34)nc3cc(C)ccn23)cc1 | ? | 3% | 11µM*[quencher] | nt | 3% | -14%
CCOc1ccc(NC(=O)CSc2nc(N)c(-c3ccccc3)c(=O)[nH]2)cc1 | 0% | 2% | 0% | nt | -1% | -2%
COc1ccc(NC(=S)NNC(=S)Nc2cccc(C(F)(F)F)c2)cc1 | ? | 2% | 14µM*[quencher] | nt | 0% | -2%
O=C(Nc1ccc(-c2csc(Nc3cccc(C(F)(F)F)c3)n2)cc1)c1ccccc1 | ? | -5% | 10µM*[quencher] | nt | 0% | -3%
Cc1cccc(NC(=O)c2c(N)sc3c2CCC(C)C3)c1 (stereo not drawn) | 8.9µM* | 9% | ? | nt | -15% | -5%
CCOC(=O)c1ccc(NCC(O)COc2ccccc2)cc1 (stereo not drawn) | ? | 12% | ? | -119* | 7% | 1%
O=C(Nc1ccc(Cl)c([N+](=O)[O-])c1)c1ccncc1 | -8% | 4% | -14% | 67 | 3% | -5%
Cc1ccc(NC(=O)c2cnccn2)cc1S(=O)(=O)N(C)C | -3% | 4% | 1% | 59 | -14% | -2%
CC1=C(C#N)C(=O)NC(=O)/C1=C\c1ccc(-c2cc(C)c(C)cc2[N+](=O)[O-])o1 | 25µM* | 1% | ? | nt | ? | -4%
CC1(C)CC(NC(=O)c2ccc3c(c2)OCO3)CC(C)(C)N1 | 8% | -4% | 6% | -1 | -2% | 1%
Cc1cccc(N(CC(=O)NCc2ccccc2)C(=O)Cn2nnc(-c3ccc(C)o3)n2)c1 | -1% | -1% | -6% | -84* | 1% | -6%
O=C(O)c1cccc(NC(=O)c2cccc(S(=O)(=O)Nc3cccc(C(=O)O)c3)c2)c1 | -1% | -7% | -2% | nt | -12% | -5%
COc1cc(C2C(C(=O)Nc3ccc(Cl)cc3)=C(C)Nc3nc(SC)nn32)cc(OC)c1OC (stereo not drawn) | 8% | 4% | 8% | nt | -9% | -4%
Cc1nnc(N/N=C/c2ccccc2O)n1N | ? | 7% | -12% | nt | ? | 2%
CCC(=O)N1CCc2cc(S(=O)(=O)CCC(=O)NCCc3ccccc3)ccc21 | 1% | -2% | -9% | 0 | -6% | -3%
O=C(Nc1ccc(Cl)cc1)c1cnn2c1NC(c1ccccc1)=CC2c1ccccc1 (stereo not drawn) | ? | 0% | 10µM*[quencher] | nt | ? | 4%
Cc1cccc(N=Cc2[nH]c3ccc(Br)c(Cl)c3c2O)c1 | ? | 4% | -23% | 11 | 2% | 3%
C[C@@H](C(=O)CC(=O)OC(C)(C)C)[C@@H](O)c1c(F)cccc1Cl | nt | -5% | nt | nt | nt | -5%
SMILES | Tau ThT inhib | TRb SRC2 PPI | Tau fluor cs | PNC assembly inh | Tau FP inhib | TexasRed fluor
Cc1nn(C2CCCCC2)c(N)c1-c1ccccc1 | -12% | -6% | -4% | 31 | 2% | -5%
O=C(c1cccc2ccccc12)N1CCN(c2ccc([N+](=O)[O-])c(N3CCOCC3)c2)CC1 | ? | -4% | -17% | -20 | 2% | 0%
CC1=NOC(=O)/C1=C\c1ccc(-c2ccc(Br)cc2C(=O)O)o1 | ? | 5% | -17% | nt | ? | 1%
CCC(C(=O)O)N1C(=O)/C(=C/C(C)=C/c2ccccc2)SC1=S (stereo not drawn) | 18µM* | -5% | -22% | nt | -12% | -2%
COC(=O)CCC(=O)OC1(C)C(=O)C=C2C=C3CCCN3C=C2C1=O (stereo not drawn) | 10µM*! | 0%[11.2 µM] | -6%[11.6 µM] | nt | ? | 0%[11.2 µM]
Cc1ccc(NC(=O)Cn2c(=O)n(Cc3nc(-c4ccccc4)no3)c(=O)c3ccccc32)cc1C | 22% | -13% | -21% | nt | ? | -2%
CNc1ccc(Br)cc(C(=O)/C=C/c2ccc3c(c2)OCO3)c1=O | 13µM* | 8% | ? | 42 | ? | -9%
O=C1/C(=C/c2ccco2)SC(=S)N1CC1CCCO1 (stereo not drawn) | 20µM* | -7% | ? | nt | ? | 2%
COc1ccccc1-c1cn[nH]c1-c1ccc(OCc2ccccc2)cc1O | -13% | 5% | 11µM*[quencher] | nt | ? | 3%
Fc1ccc(CSc2nnc(-c3ccco3)o2)cc1 | -5% | -5% | -16% | nt | -13% | -2%
Cc1c(Cl)cccc1NC(CC(=O)c1ccccc1)C(=O)O (stereo not drawn) | ? | -16% | -7% | -83* | ? | 1%
Cc1cccc(OCC(=O)NCc2cc(C)nc3ccccc23)c1 | -4% | -2% | -5% | nt | -3% | -2%
CCOC(=O)c1ccc(NC(=O)CNC(=O)C23CC4CC(CC(C4)C2)C3)cc1 | 10% | -4% | -4% | 17 | 0% | -1%
NS(=O)(=O)c1ccc(NC(=S)NCc2ccccc2)cc1 | -8% | 4% | -5% | -97* | -3% | -9%
Cc1ccc(Cl)cc1NC(=O)CSC(N)=O | 32µM* | -2% | -18% | ? | ? | -1%
CC(=O)Nc1ccc(S(=O)(=O)NCCSCc2ccc(Cl)cc2Cl)cc1 | 2% | 7% | ? | -25 | ? | -1%
CCOc1c(Cl)cc(CNc2ccc(S(N)(=O)=O)cc2)cc1OC | 6% | 5% | 9% | -27 | -1% | 0%
Cc1ccc(N=Nc2c(C)[nH]n(C(N)=S)c2=O)cc1C | 4.5µM* | 1% | -4% | 7 | 5% | -3%
CN(CCc1ccccn1)C(=O)c1cccnc1Oc1ccc(Cl)cc1 | -6% | 0% | -9% | nt | -9% | -4%
O=C(c1cccnc1)N1CCN(C(=O)c2ccco2)CC1 | 2% | -2% | -1% | -100* | -4% | -4%
O=C(NC1CCCC1)c1c[nH]c2ccc(F)cc2c1=O | -9% | -8% | -10% | -11 | 5% | 0%
